In the antibiotic and cytotoxicity screens of Wong et al. (2023):
Out of some 39,000 compounds screened, about 1,500 (3.8%) were called active. The full list was thinned out, with actives kept by preference.

Tested on: HSkMC (human skeletal muscle cells)
Test: cytotoxicity call (relative viability < 0.9)
Conditions: 10 µM

SMILES	cytotoxicity call
C[C@H](CO)N1C[C@H](C)[C@H](CN(C)Cc2ccc(-c3ccccc3)cc2)Oc2ccc(NS(=O)(=O)c3ccc(F)cc3)cc2C1=O	inactive
C[C@H]1CN([C@@H](C)CO)C(=O)Cc2cc(NC(=O)Nc3ccc(C(F)(F)F)cc3)ccc2O[C@@H]1CN(C)C(=O)Nc1cccc2ccccc12	inactive
C[C@@H]1CCCCO[C@H](CN(C)C(=O)Nc2cccc3ccccc23)[C@H](C)CN([C@H](C)CO)C(=O)c2cc(NS(C)(=O)=O)ccc2O1	inactive
C[C@@H]1CN([C@H](C)CO)C(=O)CCCn2cc(nn2)CO[C@H]1CN(C)C(=O)Nc1ccnc(N2CCOCC2)c1	inactive
COc1ccc(S(=O)(=O)N(C)C[C@@H]2Oc3ccc(NC(=O)CCCN(C)C)cc3C(=O)N([C@H](C)CO)C[C@@H]2C)cc1	inactive
C[C@@H]1CN([C@@H](C)CO)C(=O)c2cccc(NC(=O)Nc3ccccc3)c2O[C@@H]1CN(C)Cc1ccc(Cl)c(Cl)c1	inactive
Cc1ccc(S(=O)(=O)N(C)C[C@@H]2OCCCC[C@H](C)Oc3ccc(NS(=O)(=O)c4ccc(Cl)cc4)cc3C(=O)N([C@H](C)CO)C[C@@H]2C)cc1	inactive
C[C@@H]1CN([C@H](C)CO)C(=O)c2cc(NC(=O)Cc3cn(C)c4ccccc34)ccc2O[C@@H]1CN(C)Cc1ccc(C(=O)Nc2ccccc2N)cc1	inactive
COc1ccc(S(=O)(=O)Nc2ccc3c(c2)C(=O)N([C@H](C)CO)C[C@H](C)[C@H](CN(C)Cc2ccc(Cl)c(Cl)c2)OCCCC[C@H](C)O3)cc1	active
C[C@@H]1CN([C@@H](C)CO)C(=O)Cc2cc(NC(=O)CCCCCC(=O)Nc3ccccc3N)ccc2O[C@H]1CN(C)Cc1ccccc1	inactive
CC(C)C(N)C(=O)O (stereo unspecified)	inactive
COc1ccc(C(=O)CC(=O)c2ccc(C(C)(C)C)cc2)cc1	active
C[C@H](CO)N1C[C@H](C)[C@@H](CN(C)C(=O)Nc2cccc3ccccc23)Oc2ccc(NC(=O)Nc3ccccc3)cc2CC1=O	active
C[C@@H]1CCCCO[C@@H](CN(C)C(=O)Nc2ccc(C(F)(F)F)cc2)[C@@H](C)CN([C@H](C)CO)C(=O)c2cc(NS(=O)(=O)c3ccc(Cl)cc3)ccc2O1	inactive
Cn1cnc(-c2cc3nccc(Oc4ccc(NC(=S)NC(=O)Cc5ccccc5)cc4F)c3s2)c1	inactive
C[C@H](CO)N1C[C@H](C)[C@@H](CN(C)Cc2cccc(C(=O)Nc3ccccc3N)c2)OCc2ccccc2-c2c(n(C)c3ccccc23)C1=O	inactive
Cc1ccc(S(=O)(=O)Nc2ccc3c(c2)C(=O)N([C@@H](C)CO)C[C@H](C)[C@H](CN(C)C(=O)Nc2ccccc2)OCCCC[C@@H](C)O3)cc1	inactive
C[C@H]1CN([C@@H](C)CO)C(=O)c2cc(NS(=O)(=O)c3ccc(F)cc3)ccc2O[C@H]1CN(C)S(=O)(=O)c1ccccc1	inactive
C[C@H]1CCCCO[C@@H](CN(C)S(=O)(=O)c2ccccc2)[C@@H](C)CN([C@@H](C)CO)C(=O)c2cc(NC(=O)Nc3ccc(C(F)(F)F)cc3)ccc2O1	inactive
C[C@H](CO)N1C[C@H](C)[C@@H](CN(C)Cc2ccc(C(=O)O)cc2)Oc2ccc(NC(=O)Nc3ccc(C(F)(F)F)cc3)cc2C1=O	inactive
C[C@H]1O[C@@H](OC(=O)[C@]23CCC(C)(C)C[C@H]2C2=CC[C@H]4[C@@]5(C)CC[C@H](O[C@@H]6O[C@H](C(=O)O)[C@@H](O)[C@H](O[C@@H]7OC[C@@H](O)[C@H](O)[C@H]7O)[C@H]6O[C@@H]6O[C@H](CO)[C@H](O)[C@H](O)[C@H]6O)[C@@](C)(C=O)[C@@H]5CC[C@@]4(C)[C@]2(C)C[C@H]3O)[C@H](O[C@H]2O[C@@H](CO)[C@@H](O)[C@@H](O)[C@@H]2O)[C@@H](O)[C@H]1O[C@@H]1O[C@H](C)[C@@H](O[C@H]2OC[C@@H](O)[C@@H](O)[C@@H]2O)[C@H](O)[C@@H]1O	inactive
